A selection: hits, their analogues and other compounds. The true share with any hit is near 10%.
JMJD2A Tudor inh = JMJD2A Tudor domain (human) inhibition; AID 504339; actives 4.4% (n = 390,000); O75164; Potency, µM (top dose mostly 114 µM), inactives show at the top dose activity change, negative = inhibition, usual class: inhibitors; AlphaScreen JMJD2A-Tudor / H3K4me3 peptide binding; note: potency is the fitted concentration of half-maximal effect; % is set by controls: 0 for no effect and ±100 for the full control effect; nearly all actives have a fitted effect of over 50% in size
Target sequence (O75164 whole entry, looked up, the tested form may be a part): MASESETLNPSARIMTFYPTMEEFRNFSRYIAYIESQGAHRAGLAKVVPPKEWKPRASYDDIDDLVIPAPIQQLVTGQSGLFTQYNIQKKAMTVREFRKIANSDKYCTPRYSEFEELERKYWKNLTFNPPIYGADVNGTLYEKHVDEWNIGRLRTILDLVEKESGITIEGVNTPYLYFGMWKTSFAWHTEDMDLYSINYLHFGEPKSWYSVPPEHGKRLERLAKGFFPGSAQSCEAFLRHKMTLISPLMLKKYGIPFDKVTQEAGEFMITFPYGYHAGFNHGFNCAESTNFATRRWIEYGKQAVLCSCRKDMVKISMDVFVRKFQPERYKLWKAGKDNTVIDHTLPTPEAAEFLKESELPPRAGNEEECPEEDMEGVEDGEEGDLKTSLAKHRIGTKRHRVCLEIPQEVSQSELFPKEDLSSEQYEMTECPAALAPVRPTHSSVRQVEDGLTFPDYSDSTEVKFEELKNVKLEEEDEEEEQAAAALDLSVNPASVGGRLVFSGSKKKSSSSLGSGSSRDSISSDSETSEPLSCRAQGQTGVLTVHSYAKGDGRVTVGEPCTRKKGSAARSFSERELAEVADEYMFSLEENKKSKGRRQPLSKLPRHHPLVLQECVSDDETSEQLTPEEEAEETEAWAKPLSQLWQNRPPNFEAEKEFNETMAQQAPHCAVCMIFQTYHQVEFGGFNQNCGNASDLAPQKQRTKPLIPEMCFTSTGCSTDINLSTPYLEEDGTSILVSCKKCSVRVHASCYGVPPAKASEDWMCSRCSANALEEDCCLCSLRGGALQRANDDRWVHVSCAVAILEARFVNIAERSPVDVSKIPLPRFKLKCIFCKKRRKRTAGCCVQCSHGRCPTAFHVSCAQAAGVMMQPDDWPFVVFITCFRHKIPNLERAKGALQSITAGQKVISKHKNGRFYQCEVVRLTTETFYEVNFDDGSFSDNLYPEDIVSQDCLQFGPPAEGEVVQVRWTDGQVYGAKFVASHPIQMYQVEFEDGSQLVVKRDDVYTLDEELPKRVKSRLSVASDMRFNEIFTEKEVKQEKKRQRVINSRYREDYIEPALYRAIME
CtBP-E1A blk = inhibitors of CtBP/E1A interaction. activity change, % (test concentration not listed). AID 651724. actives 0.49% (n = 340,000). AlphaScreen GST-E1A/His-CtBP binding, 1536-well; active compounds read low; in the data active = activity change below about -65%; inconclusive = mostly about -30% to -63%; note: % is set by controls: 0 for no effect and ±100 for the full control effect
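Homogeneous bead-based format: GST-tagged E1A captured on glutathione donor beads, His-tagged CtBP on nickel acceptor beads; compounds precede bead addition by 2 h at 37 °C.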
BAZ2B inh = inhibitors of human BAZ2B bromodomain; actives 4.4% (n = 360,000); AID 504333; AlphaScreen BAZ2B-H3K14Ac peptide displacement; Potency, µM (titrated, usually from 114 µM), for the others: at the top dose activity change, negative = inhibition, hits mostly inhibitors; note: potency is the fitted concentration of half-maximal effect; % is set by controls: 0 for no effect and ±100 for the full control effect; nearly all actives have a fitted effect of over 60% in size
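Compounds, titrated to a top concentration of 110 uM, were incubated 30 min at room temperature with preformed BAZ2B/acetyl-K14 H3 peptide complex (50 nM each). Proximity signal was measured by AlphaScreen after 20 min with beads.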
HP1b binding inh = HP1-beta chromodomain-methylated histone interaction inhibition. actives 0.56% (n = 390,000). AID 540317. AlphaScreen HP1-beta / biotin-H3K9me3 peptide binding. Potency, µM (top dose mostly 114 µM), without a hit: at the highest dose activity change, negative = inhibition, actives largely listed as inhibitors. P83916; note: potency is the fitted concentration of half-maximal effect; nearly all actives have a fitted effect of over 70% in size
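AlphaScreen: HP1-beta (50 nM) preformed 30 min with biotin-H3(1-18)K9me3 peptide (50 nM) in PBS pH 7.4, 0.01% Tween-20. Compound added for 30 min at RT, then streptavidin donor/nickel chelate acceptor beads (10 ug/mL) for 30 min.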
G9a inh = G9a (human) methyltransferase inhibition | Q96KQ7 | G9a H3K9 monomethylation, AlphaScreen, 2 h | Potency, µM (series often up to 102 µM), without a hit: at the top dose activity, negative = inhibition, most hits filed as inhibitors | actives 8.8% (n = 350,000) | AID 504332; note: potency is the fitted concentration of half-maximal effect; % is set by controls: 0 for no effect and ±100 for the full control effect; nearly all actives have a fitted effect of over 75% in size
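Step 1: enzyme (final 20 nM) with compound, 15 min RT. Step 2: substrate peptide 500 nM and SAM 20 uM, 2 h RT. Step 3: anti-H3K9me1 antibody and AlphaScreen beads, 10 min, then plate read.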
Six1-Eya2 blk = inhibitors of human Six1/Eya2 interaction; AlphaScreen GST-Six1/His-Eya2 binding, biochemical; active compounds read low; activity change, % (concentration not given with the values); actives 0.56% (n = 360,000); AID 651725; in the data active = activity change below about -65%; inconclusive = mostly about -30% to -63%; note: % is set by controls: 0 for no effect and ±100 for the full control effect
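Six1/Eya2 binding was read as AlphaScreen signal after compounds were pinned into GST-Six1 plus His-tagged Eya2 (5X stock 250/500 nM) in pH 8.0 Tris/NaCl/TCEP buffer, beads added, then incubated 1 h, 37 C, dark.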
* hit, by the source's call; ? = inconclusive; / = no result given; [ ] = remark or other dose. Unless noted, calls come from the whole dose curve; as a rule, active = well fitted inhibition curve with a large enough effect; inconclusive = small, poorly fitted or top-dose-only effect; inactive = no such curve, though single readings can be large or run the other way.

SMILES	JMJD2A Tudor inh	CtBP-E1A blk	BAZ2B inh	HP1b binding inh	G9a inh	Six1-Eya2 blk
Cc1cccc(OCC(=O)Nc2ccc(OCc3cc(=O)n4cc(C)ccc4n3)cc2)c1	-3%	/	5%	31%[57 µM]	-1%[59 µM]	/
Cc1sc(-c2ccccn2)nc1OC(=O)c1cccc(Cl)c1Cl	?	-21	23%	17%	?	-7
N#CCCN(C(=O)COC(=O)c1ccc2c(=O)n3c(nc2c1)CCC3)c1ccccc1	14µM*	-1	-6%	-8%	31%	-5
CCn1c(=O)c(C(=O)CN2c3ccccc3CC2C)c(N)n(Cc2ccccc2)c1=O (stereo unspecified)	?	1	35µM*	?	22µM*	3
CC(C)(C)NC(=O)COC(=O)c1ccc(Cl)cc1O	-2%	0	-3%	31%	-31%	0
CCN(CC)C(=O)c1cc([N+](=O)[O-])cc2c1-c1ccc([N+](=O)[O-])cc1C2=C(C#N)C#N	?	-23	?	8%	50µM*	-17
COc1cc(OC)cc(-c2c(C#Cc3ccsc3)c3cc(-c4cc(F)cc(F)c4)ccc3n2C)c1	-17%	0	/	28%	/	4
COc1ccc(NC(=O)CC(NCCc2ccccc2)C(=O)O)c(OC)c1 (stereo unspecified)	4.5µM*	1	-30%	-5%	28µM*	7
Cc1ccc(C(=O)NNC(=O)c2ccc3ncccc3c2)cc1	0%	1	1%	32%	24%[12.7 µM]	-2
O=C(NCCCN1CCOCC1)C1Nc2ccc(OC(F)(F)F)cc2C2C=CCC12 (stereo unspecified)	-28%	4	/	19%	/	3
O=C(O)CC(C(=O)OCC1CCCO1)N1CCOCC1 (stereo unspecified)	-15%	-2	-21%	0%	-47%	3
Cc1cc(C)c(C#N)c(N2CCCC2)n1	4%	6	10%	39%	32%[59 µM]	5
O=Nc1c(-c2ccccc2)cc2ccccn12	-36%	18	79µM*	7%	40µM*	-11
Cc1[nH]c2ccccc2c1C(c1ccccc1)c1ccc(Cl)s1 (stereo unspecified)	?	/	?	23%	-9%[59 µM]	/
CCN(CC)CCN(CC)Cc1ccccc1Br	-2%	6	-12%	35%	50µM*	0
COc1ccccc1-n1cc(-c2ccc(Cl)cc2)[nH]c1=O	-22%[57.1 µM]	4	?	-9%	56µM*	3
COc1cc(CCC(=O)Nc2c(C(=O)N3CCN(c4ccccc4)CC3)oc3ccccc23)on1	?	-16	?	17%	?	-9
Cc1nn(-c2ccc(Cl)cc2)c2[nH]c(CCl)cc(=O)c12	79µM*	3	-31%	9%	?	-4
CCOc1ccc(N=C2Sc3nc4ccc(C)cc4cc3CN2CCOC)cc1	-18%	-5	?	12%	?	-8
O=C(NC(=S)NNC(=O)c1ccccc1[N+](=O)[O-])c1ccccc1	28µM*	20	-3%	?	2.5µM*	12
Oc1cc2c(cc1CN1CCc3ccccc3C1)OCO2	?	-19	-32%	-3%	20µM*	-12
CCC(=O)Nc1ccc2c(c1)nc(CCNC(=O)c1ccco1)n2C	-5%	5	8%	23%	7%	5
C/C=C\C=C/C(=O)Nc1cccc(C2=NOC3(C2)C[C@@H](C(N)=O)N(C(=O)/C=C/C=C\C)C3)c1 (stereo partly specified)	50µM*	3	79µM*	?	?	-28
N#Cc1ccc(-c2nc3c4ccccc4ccn3c2Cc2cccc(Cl)c2)cc1	/	0	/	/	/	0
CCOC(=O)C1CCCCN1Cc1cc(Cl)ccc1O (stereo unspecified)	16%	32	17%	85%	-11%[59 µM]	19
SMILES	JMJD2A Tudor inh	CtBP-E1A blk	BAZ2B inh	HP1b binding inh	G9a inh	Six1-Eya2 blk
CCOC(=O)c1c(/N=C/N(C)C)sc(/C=N/Nc2ccccc2)c1-c1ccccc1Cl	?	0	-7%	11%	40µM*	-8
COc1cc(CNC2CCCCCC2)cc(OC)c1OC	10µM*	5	?	24%	18µM*	1
O=C(O)c1cccc(NS(=O)(=O)c2ccc(-c3ccc(S(=O)(=O)Nc4cccc(C(=O)O)c4)cc3)cc2)c1	-27%	/	-13%	24%	50µM*	-9
CC1(C)Cc2c(c(N3CCCC3)[nH]c(=S)c2C#N)CO1	/	/	12%	/	?	/
CCc1nc2c(OCCC3CCCCC3)cccn2c1N(C=O)Cc1ccccc1	/	-6	/	/	/	-15
Oc1ccc(N=Nc2ccccc2C(F)(F)F)c2cccnc12	10µM*	/	5.6µM*	2%	15%[2.33 µM]	-11
COc1cccc(OC)c1C(=O)N1CCN(Cc2c[nH]c3ccccc23)CC1	/	-1	/	/	/	1
CCc1ccc(NC(=O)C(CC)n2nnc(C(=O)OC)c2C(=O)OC)cc1 (stereo unspecified)	-13%	/	3%	9%	-8%[59 µM]	/
C=CCn1c(Cc2csc(N)n2)nnc1SCC(=O)OCC	45µM*	-5	28µM*	17%	9%[59 µM]	-17
c1ccc(Nc2ccnc(Nc3ccccc3)n2)cc1	-14%	0	-26%	54%	-49%	0
CC(Sc1nnc(C2CC2)n1C1CC1)C(=O)NC1(C#N)CCCCC1 (stereo unspecified)	-8%	-3	3%	22%	-11%[59 µM]	0
COc1ccc(N(CC(=O)NN=C2CCN(C)CC2)S(=O)(=O)c2ccc(NC(C)=O)cc2)cc1	-9%	6	-11%	40%	-2%	-1
CCCCCCCCCCCCCCNCCO	/	/	/	/	10%[12.7 µM]	/
O=C1c2ccccc2C(=O)N1CCc1csc(NNc2nc(CCN3C(=O)c4ccccc4C3=O)cs2)n1	?	-2	35µM*	-12%	?	-23
COc1ccc(C2=NN3C(C2)c2ccccc2OC3c2cccs2)cc1 (stereo unspecified)	-20%	-16	?	27%	40µM*	-10
Cc1noc(C)c1-c1nc(NCc2ccccc2)c2ccccc2n1	/	/	/	/	13%[0.501 µM]	/
CCOC(=O)c1c(-c2ccc(F)cc2)csc1NC(=O)C1CC=CCC1C(=O)O (stereo unspecified)	-25%	2	-31%	?	16µM*	-4
CCS(=O)(=O)n1nc(-c2ccc(C)cc2)nc1N	5%	-1	6%	42%	-11%[12.7 µM]	10
COCCCNC(=O)c1oc2ccc(S(=O)(=O)N3CCOCC3)cc2c1C	89µM*	-7	1%	-8%	4%[59 µM]	0
